The values that follow come from PubChem BioAssay.

“And” between values parts separate entries of the source, which are not always exact repeats. Equal values may be shown once. The source made the active and inactive calls.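 Rule for the calls, unless noted: active = compounds whose cell count with miR-34 switched on is under 0.7 times the count with it off; inactive = the rest.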

A short description of assay [1]: compounds altering viability of human ES cells (AID 493140; call rule not given here;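 note: cells exposed to compounds for four days before counting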). Conditions: human embryonic stem cell survival screen; stronger effect = higher value.
Assay [2] can be described thus: P. berghei load reduction in hepatocytes – cell-based, HepG2, luciferase luminescence, HepG2 viability, primary screen (AID 624349; in the data active = parasite load remaining mostly below about 12%, no sharp cut-off; inactive = mostly above about 10%;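 note: 100% = mean of DMSO negative control wells on the same plate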). Conditions: P. berghei liver stage in HepG2, luciferase luminescence, concentration not given here; parasite load remaining: stronger effect = lower value; viability: measured here: HepG2 viability without parasites.
Assay [3] can be described thus: Wnt pathway potentiators raising nuclear beta-catenin – imaging, WNT3A-conditioned medium, mouse C2C12, NPC library, primary screen (AID 1117326; in the data active = nuclear beta-catenin stimulation mostly above about 4.2%, no sharp cut-off; inactive = mostly below about 10%). The note with it: stronger effect = higher value.
The nature of assay [4]: stimulators of insulin release from INS-1E, primary screen, cell-based, 5 mM glucose, NPC library (AID 1117329;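 active = compound raises insulin release from rat beta cells at 5 mM glucose, no numeric limit stated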). The note with it: rat INS-1E insulin secretion, at 10 µM, stronger effect = higher value.
Assay [5] is described as follows: growth inhibition of GSK3B-pretreated HCT116 cells – cell-based, CellTiter-Glo, 0.2 to 20 µM (AID 1117336;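 active = compounds lowering colon cancer cell viability after pretreatment blocking the GSK3B kinase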). Conditions: HCT116 viability after GSK3B inhibitor, at 20 µM, stronger effect = higher value. (Cellular ATP, detected with luciferase, serves as a proxy for viable cell number.)
The nature of assay [6]: inhibition of endothelial tube formation, primary screen, imaging, VEGF stimulated, CD31 staining, tube area, NPC library (AID 1117340;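 active = compound that reduces growth-factor-driven endothelial tube area in a mixed cell culture, no cutoff stated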). Conditions: VEGF-stimulated ADSC/ECFC co-culture, at 10 µM, stronger effect = higher value.
The nature of assay [7]: GLP1 release stimulators, primary, NCI-H716, NPC library (AID 1117341;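 active = compound raises GLP1 secretion from the human gut endocrine cells, with no numeric limit stated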). Conditions: NCI-H716 cells, at 10 µM, stronger effect = higher value.
A short description of assay [8]: HCT116 colon cancer cell growth inhibition, primary screen, CellTiter-Glo luminescence, NPC library (AID 1117342;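 active = compounds that lower survival of HCT116 colon cancer cells in the luminescence readout, no numeric limit stated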). The note with it: at 20 µM (top of the series).
Assay [9] can be described thus: reduced SW480 viability measured with CellTiter-Glo, NPC library, primary (AID 1117343;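 active = compounds that lower viability of the colon cancer cells in the luminescence readout, with no numeric limit stated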). The note with it: CellTiter-Glo luminescence; at 20 µM (top of the series) unless noted.
Assay [10] can be described thus: NPC library primary testing for decreased DLD-1 cell viability via CellTiter-Glo (AID 1117346;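 active = compounds that lower survival of DLD-1 colon cancer cells in the luminescence readout, no cutoff given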). The note with it: DLD-1 viability, CellTiter-Glo luminescence; at 20 µM (top of the series).
Assay [11] in a line: EMT-state selective cytotoxicity in co-culture – imaging, PC-3E GFP, TEM4-18 mCherry, primary screen (AID 1345086;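 active = compounds killing one labelled cell type while sparing the other, by normalised counts and ratio limits, not self-fluorescent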;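 for all read-outs here: cells exposed to compound for 72 h before imaging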;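 for red/green cell ratio (normalised): normalised mesenchymal count divided by normalised epithelial count so high means epithelial killing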). Conditions: PC-3E GFP / TEM4-18 mCherry co-culture, imaging cell counts, at 1 µM; for red/green cell ratio (normalised): actives lie on both sides, counts scaled to control wells, 1 = unselective.
A short description of assay [12]: viability loss with induced miR-34 in A549 – imaging, A549 dox-inducible miR-34, nuclei and caspase counts, primary screen (AID 1347080). The note with it: A549 miR-34 inducible, Hoechst nuclei count, 48 h.
Assay [13] is described as follows: MELAS cybrid and Rieske KO viability enhancers – cell-based, MELAS cybrids, Rieske KO mouse fibroblasts, CellTiter-Glo, primary screen (AID 1508586;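 active = mean z-score across replicates of 1.96 or higher in either the MELAS or the Rieske mutant cell line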;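 note: z relative to plate mean and SD of compound and empty wells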). Conditions: low glucose.
Assay [14] has as its target NAD(+) hydrolase SARM1 (Homo sapiens) (UniProt Q6SZW1). Nature of the assay: blocking NAD cleavage by SARM1 SAM-TIR – cell lysate, NAD-Glo luminescence (AID 1508614;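 active = compound whose remaining NAD level is above about 45 nM, limit read from the data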;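 note: higher remaining NAD means stronger inhibition of SARM1 NADase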). Conditions: SAM-TIR HEK293T lysate NADase, at 1 µM, stronger effect = higher value.
Setting [15] is: measured here: epithelial PC-3E GFP cell survival.
The mark [16] stands for this setting: measured here: mesenchymal TEM4-18 mCherry cell survival.
The mark [17] stands for this setting: stronger effect = lower value, cell number ratio, induced over uninduced.
[18] abbreviates: measured here: relative caspase fold change +Dox/-Dox.
Setting [19] is: measured here: total cells with miR-34 induction, stronger effect = lower value.
[20] abbreviates: measured here: total cells without miR-34 induction.
Where [21] appears, read: MELAS cybrid survival, CellTiter-Glo 48 h, stronger effect = higher value.
Setting [22] is: Rieske KO mouse fibroblast survival, CellTiter-Glo 72 h.

NAD(+) hydrolase SARM1 (Homo sapiens), sequence (Q6SZW1 whole entry, looked up): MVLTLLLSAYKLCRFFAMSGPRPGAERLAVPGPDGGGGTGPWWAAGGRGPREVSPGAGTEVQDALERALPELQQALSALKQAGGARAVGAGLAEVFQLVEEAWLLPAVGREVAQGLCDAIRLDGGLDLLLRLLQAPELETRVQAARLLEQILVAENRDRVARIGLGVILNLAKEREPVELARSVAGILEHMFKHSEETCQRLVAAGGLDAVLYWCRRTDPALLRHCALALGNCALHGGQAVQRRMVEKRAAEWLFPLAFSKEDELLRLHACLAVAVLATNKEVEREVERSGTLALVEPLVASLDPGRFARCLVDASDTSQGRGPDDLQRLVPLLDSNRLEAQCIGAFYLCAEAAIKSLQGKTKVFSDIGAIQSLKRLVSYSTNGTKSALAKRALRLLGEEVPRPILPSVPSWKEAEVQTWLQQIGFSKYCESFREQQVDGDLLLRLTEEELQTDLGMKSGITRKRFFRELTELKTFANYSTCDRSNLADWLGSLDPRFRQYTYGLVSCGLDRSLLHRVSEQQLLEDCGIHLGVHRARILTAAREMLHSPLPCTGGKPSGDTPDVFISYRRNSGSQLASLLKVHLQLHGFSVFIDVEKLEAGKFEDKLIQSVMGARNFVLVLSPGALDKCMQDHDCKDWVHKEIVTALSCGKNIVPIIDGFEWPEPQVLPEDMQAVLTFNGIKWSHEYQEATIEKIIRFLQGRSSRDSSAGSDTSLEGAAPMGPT

Consider `CC(=O)Oc1cc(C(C)C)c(OCCN(C)C)cc1C`, for which, in assay [1], the survival is 24.8 (inactive). Further, the parasite load remaining in [2] is 26.2% (inactive) and 99.2% (inactive). For the same compound, the viability in assay [2] was 48.6% and 93%. Besides, the nuclear beta-catenin stimulation in [3] (at 10 µM) was -2.5% (inactive); in assay [3] (stimulation, at 2 µM), -1%. The insulin secretion stimulation in assay [4] was 5.5% (inactive). For the same compound, the viability decrease in assay [5] is 19.7% (inactive). In assay [6], the tube area decrease was -2.1% (inactive). Also, in assay [7], the GLP1 secretion stimulation was 2.8% (inactive). In addition, the inhibition of viability in assay [8] was 2.17% (inactive). Also, the values for the viability decrease (inhibition) in assay [9] and in assay [10] were 20.7% (inactive) and -14.3% (inactive), respectively. For the same compound, the red/green cell ratio (normalised) in assay [11] was 1.11 (inactive). For the same compound, the results for the normalised cell number in assay [11] (setting [15]) and in assay [11] (setting [16]) were 0.81 and 0.9, respectively. In addition, the fold change in assay [12] (setting [17]) was 1.09 (inactive) and 0.875 (inactive); in assay [12] (setting [18]) it was 0.909 and 1.24. Moreover, the cell count is 11300 and 8650 in [12] (setting [19]); 10400 and 9890 in assay [12] (setting [20]). The z-score in assay [13] (setting [21]) was 0.238 (inactive); in assay [13] (setting [22]) it was -0.428. Besides, the remaining NAD in [14] is 10 nM (inactive).
As for `CN1C(CCl)Nc2cc(Cl)c(S(N)(=O)=O)cc2S1(=O)=O` (centres undefined), the nuclear beta-catenin stimulation in [3] (at 10 µM) was -0.9% (inactive); in assay [3] (stimulation, at 2 µM), 1.3%. Further, the insulin secretion stimulation in [4] is 2.3% (inactive). For the same compound, in assay [5], the viability decrease was 0.4% (inactive). Further, the tube area decrease in assay [6] is 3.9% (inactive). The GLP1 secretion stimulation in assay [7] is -2.1% (inactive). In addition, in [8], the inhibition of viability is -10.4% (inactive). In addition, the viability decrease (inhibition) was -2.9% (inactive) in assay [9] and -20.7% (inactive) in assay [10]. Besides, in assay [11], the red/green cell ratio (normalised) is 0.93 (inactive). Further, the normalised cell number in assay [11] (setting [15]) stood at 1.23; in assay [11] (setting [16]) it was 1.15. Besides, the fold change was 0.914 (inactive) and 0.898 (inactive) in assay [12] (setting [17]); 1.08 and 0.519 in assay [12] (setting [18]). In addition, the cell count was 8680 and 8370 in assay [12] (setting [19]); 9500 and 9310 in assay [12] (setting [20]). Besides, the results for the z-score in assay [13] (setting [21]) and in assay [13] (setting [22]) were -0.258 (inactive) and -0.124, respectively. The remaining NAD in assay [14] was 10 nM (inactive).
For `O=C(Oc1ccccc1C(=O)O)c1ccccc1O`, in [2], the parasite load remaining was 63.4% (inactive). The viability in [2] is 139%. Also, the nuclear beta-catenin stimulation was 0.1% (inactive) in assay [3] (at 10 µM) and 0.1% in assay [3] (stimulation, at 2 µM). The insulin secretion stimulation in assay [4] was -0.5% (inactive). Moreover, in assay [5], the viability decrease is 13.4% (inactive). Moreover, in assay [6], the tube area decrease is 3.9% (inactive). Moreover, the GLP1 secretion stimulation in assay [7] was -0.4% (inactive). The inhibition of viability in assay [8] is 0.8% (inactive). The viability decrease (inhibition) in assay [9] was 16.6% (inactive); in assay [10], 24.3% (inactive). For the same compound, in assay [11], the red/green cell ratio (normalised) is 1.15 (inactive). In addition, the figures for the normalised cell number in assay [11] (setting [15]) and in assay [11] (setting [16]) were 1.17 and 1.35, respectively. In addition, the fold change in assay [12] (setting [17]) is 0.931 (inactive) and 0.896 (inactive); in [12] (setting [18]), 1.03 and 3.07. The cell count in [12] (setting [19]) is 8500 and 11000; in assay [12] (setting [20]) it was 9120 and 12300. In addition, the z-score in assay [13] (setting [21]) was -0.0904 (inactive); in assay [13] (setting [22]), -0.293. In assay [14], the remaining NAD is 10 nM (inactive).
On to `CCOc1nc2cccc(C(=O)O)c2n1Cc1ccc(-c2ccccc2-c2nn[nH]n2)cc1`, for which the parasite load remaining in assay [2] is 51% (inactive). In addition, the viability in [2] amounted to 130%. In addition, the nuclear beta-catenin stimulation in assay [3] (at 10 µM) was -1.9% (inactive); in assay [3] (stimulation, at 2 µM), 0.8%. In addition, the insulin secretion stimulation in assay [4] is 1.4% (inactive). The viability decrease in [5] was -7.7% (inactive). Moreover, the tube area decrease in [6] was 5.3% (inactive). The GLP1 secretion stimulation in [7] was -1.6% (inactive). In assay [8], the inhibition of viability was -9.8% (inactive). In addition, the viability decrease (inhibition) in [9] is 16.8% (inactive); in [10] it was -13% (inactive). Besides, the red/green cell ratio (normalised) in assay [11] is 1.24 (inactive). The normalised cell number in assay [11] (setting [15]) worked out at 1.08; in assay [11] (setting [16]) it was 1.35. Besides, the fold change in assay [12] (setting [17]) was 1.02 (inactive) and 0.834 (inactive); in assay [12] (setting [18]) it was 0.596 and 1.3. Further, the cell count in assay [12] (setting [19]) was 7490 and 8900; in assay [12] (setting [20]) it was 7350 and 10700. The z-score in [13] (setting [21]) was -0.183 (inactive) and 0.664 (inactive) and -0.412 (inactive); in assay [13] (setting [22]), -0.0185 and -0.257 and -0.953. In addition, in assay [14], the remaining NAD is 10 nM (inactive).
Turning to `O=C(Oc1cccc2cccnc12)c1ccccc1`, in [2], the parasite load remaining was 41.2% (inactive). For the same compound, the viability in [2] stood at 102%. For the same compound, the nuclear beta-catenin stimulation in [3] (at 10 µM) was 19.8% (inactive); in [3] (stimulation, at 2 µM), 0.5%. Also, the insulin secretion stimulation in [4] was -2.2% (inactive). Moreover, the viability decrease in [5] was 23.6% (inactive). For the same compound, the tube area decrease in assay [6] was -21.4% (inactive). For the same compound, the GLP1 secretion stimulation in assay [7] was 0.9% (inactive). For the same compound, the inhibition of viability in [8] is 27.1% (inactive). Besides, the viability decrease (inhibition) in [9] was 22.8% [at 2 µM] (inactive); in [10], -5.55% (inactive). The red/green cell ratio (normalised) in [11] was 1 (inactive). The normalised cell number in assay [11] (setting [15]) is 1.14; in [11] (setting [16]), 1.13. The fold change in assay [12] (setting [17]) was 0.805 (inactive); in assay [12] (setting [18]) it was 5.26. Moreover, the cell count stood at 10400 in [12] (setting [19]) and 12900 in assay [12] (setting [20]). Besides, the z-score in assay [13] (setting [21]) was 0.276 (inactive); in assay [13] (setting [22]), 0.498. Further, the remaining NAD in [14] is 10 nM (inactive).

One may read the viability as a read-out of living cells in per cent, often relative to untreated cells.
